The values below come from the supplement of paper PMC7724964.

Chain of KDM6A 1-520 TPR_8 (domain begin residue: 1, domain end residue: 520), O15550 (O15550 whole entry): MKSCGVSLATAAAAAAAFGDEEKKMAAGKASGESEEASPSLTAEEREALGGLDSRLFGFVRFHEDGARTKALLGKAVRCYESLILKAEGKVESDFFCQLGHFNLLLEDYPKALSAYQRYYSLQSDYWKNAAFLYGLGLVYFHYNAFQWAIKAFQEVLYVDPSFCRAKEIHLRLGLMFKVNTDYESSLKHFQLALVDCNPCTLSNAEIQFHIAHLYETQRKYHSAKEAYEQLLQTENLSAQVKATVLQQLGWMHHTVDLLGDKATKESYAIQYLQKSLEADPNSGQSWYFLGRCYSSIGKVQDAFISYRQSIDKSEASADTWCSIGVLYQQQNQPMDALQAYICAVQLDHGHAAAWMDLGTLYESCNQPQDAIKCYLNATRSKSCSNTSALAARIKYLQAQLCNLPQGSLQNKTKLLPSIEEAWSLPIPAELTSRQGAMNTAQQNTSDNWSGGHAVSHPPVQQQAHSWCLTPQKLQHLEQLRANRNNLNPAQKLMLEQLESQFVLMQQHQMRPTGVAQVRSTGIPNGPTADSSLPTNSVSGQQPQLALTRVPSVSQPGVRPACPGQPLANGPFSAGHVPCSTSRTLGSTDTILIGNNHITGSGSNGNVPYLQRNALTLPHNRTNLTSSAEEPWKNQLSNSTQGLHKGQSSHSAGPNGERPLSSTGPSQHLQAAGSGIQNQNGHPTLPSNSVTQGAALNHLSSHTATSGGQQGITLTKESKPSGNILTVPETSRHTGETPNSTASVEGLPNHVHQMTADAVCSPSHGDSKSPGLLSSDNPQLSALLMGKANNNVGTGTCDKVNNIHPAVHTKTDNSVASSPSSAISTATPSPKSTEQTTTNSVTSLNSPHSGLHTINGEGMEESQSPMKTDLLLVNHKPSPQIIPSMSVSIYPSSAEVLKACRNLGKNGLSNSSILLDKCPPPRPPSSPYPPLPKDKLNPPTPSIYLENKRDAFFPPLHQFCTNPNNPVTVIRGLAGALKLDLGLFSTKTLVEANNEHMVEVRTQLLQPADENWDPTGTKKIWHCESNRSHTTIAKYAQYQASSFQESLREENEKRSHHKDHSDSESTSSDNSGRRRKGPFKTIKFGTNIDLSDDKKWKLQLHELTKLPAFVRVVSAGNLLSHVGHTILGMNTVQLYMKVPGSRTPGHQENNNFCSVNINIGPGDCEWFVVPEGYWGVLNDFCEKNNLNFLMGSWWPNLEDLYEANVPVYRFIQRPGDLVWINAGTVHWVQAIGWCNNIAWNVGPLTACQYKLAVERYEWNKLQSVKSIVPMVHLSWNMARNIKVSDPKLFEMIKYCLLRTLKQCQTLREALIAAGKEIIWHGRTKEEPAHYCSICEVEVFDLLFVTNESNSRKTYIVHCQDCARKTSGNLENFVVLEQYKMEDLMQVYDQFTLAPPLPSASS
Chain of KPNB1 1-876 IBN_N+Arm (domain begin residue: 1, domain end residue: 876), Q14974 (Q14974 whole entry): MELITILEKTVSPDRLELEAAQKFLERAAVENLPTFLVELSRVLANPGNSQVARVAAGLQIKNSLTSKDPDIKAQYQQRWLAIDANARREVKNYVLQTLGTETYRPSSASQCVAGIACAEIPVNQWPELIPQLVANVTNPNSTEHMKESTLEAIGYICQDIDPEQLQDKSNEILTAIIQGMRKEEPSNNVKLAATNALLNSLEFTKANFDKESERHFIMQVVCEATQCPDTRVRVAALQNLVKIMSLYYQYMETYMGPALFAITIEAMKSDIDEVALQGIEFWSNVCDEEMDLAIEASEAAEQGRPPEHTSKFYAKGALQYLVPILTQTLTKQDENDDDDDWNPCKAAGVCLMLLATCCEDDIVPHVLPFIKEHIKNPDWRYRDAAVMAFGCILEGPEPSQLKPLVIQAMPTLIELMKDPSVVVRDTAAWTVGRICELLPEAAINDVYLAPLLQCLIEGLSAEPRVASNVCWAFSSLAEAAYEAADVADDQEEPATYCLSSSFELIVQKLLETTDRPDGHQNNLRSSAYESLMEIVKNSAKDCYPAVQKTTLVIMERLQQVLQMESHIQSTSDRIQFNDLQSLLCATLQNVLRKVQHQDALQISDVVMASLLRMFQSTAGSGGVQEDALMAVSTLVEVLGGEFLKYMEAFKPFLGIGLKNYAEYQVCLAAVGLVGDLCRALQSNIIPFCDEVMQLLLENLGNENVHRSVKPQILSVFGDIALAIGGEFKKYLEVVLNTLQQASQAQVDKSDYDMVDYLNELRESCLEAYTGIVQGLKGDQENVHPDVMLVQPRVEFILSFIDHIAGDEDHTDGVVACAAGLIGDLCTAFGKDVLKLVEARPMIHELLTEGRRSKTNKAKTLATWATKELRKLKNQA
Chain of KARS 71-214 tRNA_anti-codon (domain begin residue: 71, domain end residue: 214), Q15046 (Q15046 whole entry, looked up, tested part not stated): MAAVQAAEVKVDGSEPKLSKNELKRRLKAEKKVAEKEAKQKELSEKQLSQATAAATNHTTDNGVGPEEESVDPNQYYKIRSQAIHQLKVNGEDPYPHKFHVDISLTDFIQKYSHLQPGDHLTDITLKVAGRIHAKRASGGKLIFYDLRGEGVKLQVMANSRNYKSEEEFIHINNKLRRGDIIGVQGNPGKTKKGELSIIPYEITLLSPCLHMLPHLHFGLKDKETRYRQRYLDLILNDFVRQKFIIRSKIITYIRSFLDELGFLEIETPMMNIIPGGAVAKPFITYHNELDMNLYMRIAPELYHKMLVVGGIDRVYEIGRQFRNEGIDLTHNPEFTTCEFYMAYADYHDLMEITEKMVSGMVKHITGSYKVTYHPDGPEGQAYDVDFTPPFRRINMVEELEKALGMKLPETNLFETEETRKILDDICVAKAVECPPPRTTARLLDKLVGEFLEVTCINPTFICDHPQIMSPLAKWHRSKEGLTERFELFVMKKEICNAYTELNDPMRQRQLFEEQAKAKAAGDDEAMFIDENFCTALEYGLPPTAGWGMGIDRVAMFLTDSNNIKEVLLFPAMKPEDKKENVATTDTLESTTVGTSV

The target of the first test is HSPA9 438-651 HSP70 (domain begin residue: 438, domain end residue: 651), P38646. The test can be described thus: phage ELISA signal ratio (GST-PRM binding over GST background); higher = stronger binding of peptide-phage to the PRM. An outline of the steps: (§1)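 An M13 phage library with randomized hexadecapeptides on the gene-8 major coat protein, each peptide lacking cysteine and flanked by glycine, was selected for five rounds against human peptide recognition domains fused to the C-terminus of glutathione S-transferase (GST) and expressed in 96-well plates. Approximately 48 clones from rounds 4 and 5 went to phage ELISA. The reported value is the ELISA signal on the GST-domain fusion over the signal on GST alone, and positive clones were sequenced.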
Chain of HSPA9 438-651 HSP70 (domain begin residue: 438, domain end residue: 651), P38646 (P38646 whole entry, the tested form may be a part): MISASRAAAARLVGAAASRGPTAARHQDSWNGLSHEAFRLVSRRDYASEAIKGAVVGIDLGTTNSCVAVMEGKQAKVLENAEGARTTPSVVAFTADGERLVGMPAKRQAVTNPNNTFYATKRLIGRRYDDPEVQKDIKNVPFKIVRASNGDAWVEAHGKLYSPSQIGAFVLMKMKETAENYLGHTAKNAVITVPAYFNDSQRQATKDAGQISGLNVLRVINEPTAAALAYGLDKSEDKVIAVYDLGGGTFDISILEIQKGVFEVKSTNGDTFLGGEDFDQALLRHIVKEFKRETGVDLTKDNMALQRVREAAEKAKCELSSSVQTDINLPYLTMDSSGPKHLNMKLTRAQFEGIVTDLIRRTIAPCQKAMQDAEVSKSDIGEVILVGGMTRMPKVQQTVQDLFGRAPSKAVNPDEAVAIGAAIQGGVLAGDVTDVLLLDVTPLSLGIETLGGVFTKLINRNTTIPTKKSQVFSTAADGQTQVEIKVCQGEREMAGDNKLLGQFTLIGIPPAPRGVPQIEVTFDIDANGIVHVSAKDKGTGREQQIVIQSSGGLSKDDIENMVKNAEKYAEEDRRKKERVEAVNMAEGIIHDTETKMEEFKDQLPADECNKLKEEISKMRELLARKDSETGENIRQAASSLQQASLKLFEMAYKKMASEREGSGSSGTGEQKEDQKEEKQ
As for PTLLLWQQIDQVMMKK, the “phage ELISA signal ratio” value stood at 20.8. Same read-out and setting: under YMMDQHAWELLMTMMA stands 16.4. As for YFTMDHDAWHYFQLYA, the “phage ELISA signal ratio” value was found to be 20.2.

With VFTFTMSWDAWEYILY, the “phage ELISA signal ratio” value amounted to 18.4.

Another test deals with T1, IRS1 157-267 IRS (domain begin residue: 157, domain end residue: 267), P35568.
T1 chain: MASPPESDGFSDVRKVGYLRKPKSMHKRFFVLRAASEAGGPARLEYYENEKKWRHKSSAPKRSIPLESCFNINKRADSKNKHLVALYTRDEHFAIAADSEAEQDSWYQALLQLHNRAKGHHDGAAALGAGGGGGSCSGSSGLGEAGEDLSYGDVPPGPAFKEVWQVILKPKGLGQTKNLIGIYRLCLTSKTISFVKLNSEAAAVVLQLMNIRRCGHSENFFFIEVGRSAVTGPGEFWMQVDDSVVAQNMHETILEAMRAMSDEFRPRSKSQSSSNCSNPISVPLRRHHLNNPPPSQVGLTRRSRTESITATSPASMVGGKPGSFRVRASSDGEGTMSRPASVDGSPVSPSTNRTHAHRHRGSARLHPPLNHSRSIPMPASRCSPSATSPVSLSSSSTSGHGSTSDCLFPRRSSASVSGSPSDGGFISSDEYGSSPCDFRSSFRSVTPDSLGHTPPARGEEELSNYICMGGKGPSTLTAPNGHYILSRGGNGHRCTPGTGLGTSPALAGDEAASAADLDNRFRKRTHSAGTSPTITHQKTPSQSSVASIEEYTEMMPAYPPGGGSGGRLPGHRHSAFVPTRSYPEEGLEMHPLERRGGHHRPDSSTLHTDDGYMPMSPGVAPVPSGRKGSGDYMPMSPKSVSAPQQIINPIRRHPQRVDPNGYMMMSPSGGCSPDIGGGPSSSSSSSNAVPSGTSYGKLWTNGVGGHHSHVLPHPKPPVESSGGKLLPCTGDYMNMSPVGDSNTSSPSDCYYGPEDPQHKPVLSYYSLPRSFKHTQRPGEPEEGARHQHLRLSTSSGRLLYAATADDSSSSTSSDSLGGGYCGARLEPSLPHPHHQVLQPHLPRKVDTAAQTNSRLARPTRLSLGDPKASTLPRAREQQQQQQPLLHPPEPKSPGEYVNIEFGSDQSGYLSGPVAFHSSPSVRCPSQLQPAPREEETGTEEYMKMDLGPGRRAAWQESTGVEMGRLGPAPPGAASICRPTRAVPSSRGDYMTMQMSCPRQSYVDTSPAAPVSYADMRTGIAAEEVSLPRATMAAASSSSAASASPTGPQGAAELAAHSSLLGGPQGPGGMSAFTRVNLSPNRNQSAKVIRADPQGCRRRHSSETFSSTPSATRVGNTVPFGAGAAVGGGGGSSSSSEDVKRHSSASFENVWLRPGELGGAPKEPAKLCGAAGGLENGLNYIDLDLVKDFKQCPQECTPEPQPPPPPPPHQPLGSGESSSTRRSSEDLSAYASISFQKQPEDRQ
Described as above. A digest of the protocol:
as §1
For SDMNWWEEWDFFLARE, the “phage ELISA signal ratio” value turned out to be 15.

Take WIPADFQEWMELVAYD: the “phage ELISA signal ratio” value came out at 22.4. The same measure, in the same setting: under DLVDWMSATWNENPWY stands 20.7; under GYENWIPEGYRWQDWK, 18.

For a further test, the target named is T2, LBR 1-67 LBR_tudor (domain begin residue: 1, domain end residue: 67), Q14739.
T2 chain: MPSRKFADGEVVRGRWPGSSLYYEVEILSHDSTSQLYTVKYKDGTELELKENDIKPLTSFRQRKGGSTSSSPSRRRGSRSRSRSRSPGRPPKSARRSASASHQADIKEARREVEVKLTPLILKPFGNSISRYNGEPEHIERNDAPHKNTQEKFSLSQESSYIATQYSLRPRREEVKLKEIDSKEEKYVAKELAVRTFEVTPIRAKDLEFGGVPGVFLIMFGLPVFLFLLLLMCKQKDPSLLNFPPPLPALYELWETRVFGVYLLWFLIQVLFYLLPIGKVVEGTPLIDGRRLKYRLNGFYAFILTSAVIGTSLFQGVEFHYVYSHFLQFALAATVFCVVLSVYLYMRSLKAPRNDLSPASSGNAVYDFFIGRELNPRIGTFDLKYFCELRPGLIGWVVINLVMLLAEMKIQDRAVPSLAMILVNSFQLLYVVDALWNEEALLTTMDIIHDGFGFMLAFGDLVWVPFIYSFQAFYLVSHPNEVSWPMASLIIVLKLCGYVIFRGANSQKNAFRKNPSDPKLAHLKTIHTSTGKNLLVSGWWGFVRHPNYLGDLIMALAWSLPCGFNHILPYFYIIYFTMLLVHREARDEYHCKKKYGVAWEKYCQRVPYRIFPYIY
Described as above. A digest of the protocol:
as §1
Consider PYDNYRVVQIPWLFSD, for which the “phage ELISA signal ratio” value was determined as 3.18. On to YNFIESMYTMEPMPMH, for which the “phage ELISA signal ratio” value was 3.33.

As to DDVTWMWPPGGYFVNM, the “phage ELISA signal ratio” value worked out at 4.54. Turning to FHGIWVQDELRVWMMD, the “phage ELISA signal ratio” value worked out at 8.63.

Another test has as its target KARS 71-214 tRNA_anti-codon (domain begin residue: 71, domain end residue: 214), Q15046. The test is described as above. An outline of the steps:
as §1
Take ETWADYFNVPISWIHE: the “phage ELISA signal ratio” value was determined as 18.1. As for DWEWYQYFNAPQPVKG, the “phage ELISA signal ratio” value was 25.1.

In another test the target is KPNB1 1-876 IBN_N+Arm (domain begin residue: 1, domain end residue: 876), Q14974. The description is as above. A digest of the protocol:
as §1
WISFPFSDWQGDLFTF: the “phage ELISA signal ratio” value amounted to 10.3.

For the molecule WVETSTYPEWPAVFVF, the “phage ELISA signal ratio” value was found to be 16.3. PSEWENYMSVGDIFIF: the “phage ELISA signal ratio” value amounted to 16.9. The same measure, in the same setting: then LDWMSMFDDYSSLFSV, with 16.8; and WDWVVREMSFDEVFIF, with 20.4. Same read-out and setting: then PWPQEYTTDLTSVFWF, with 19.7.

Another test deals with SETD1A 2-220 RRM_1 (domain begin residue: 2, domain end residue: 220), O15047. The description is as above. A digest of the protocol: as §1
For the molecule YNFIESMYTMEPMPMH, the “phage ELISA signal ratio” value is 4.24.

In a further test the target is T3, ZGPAT 120-268 zf-CCCH+TUDOR (domain begin residue: 120, domain end residue: 268), Q8N5A5.
T3 chain: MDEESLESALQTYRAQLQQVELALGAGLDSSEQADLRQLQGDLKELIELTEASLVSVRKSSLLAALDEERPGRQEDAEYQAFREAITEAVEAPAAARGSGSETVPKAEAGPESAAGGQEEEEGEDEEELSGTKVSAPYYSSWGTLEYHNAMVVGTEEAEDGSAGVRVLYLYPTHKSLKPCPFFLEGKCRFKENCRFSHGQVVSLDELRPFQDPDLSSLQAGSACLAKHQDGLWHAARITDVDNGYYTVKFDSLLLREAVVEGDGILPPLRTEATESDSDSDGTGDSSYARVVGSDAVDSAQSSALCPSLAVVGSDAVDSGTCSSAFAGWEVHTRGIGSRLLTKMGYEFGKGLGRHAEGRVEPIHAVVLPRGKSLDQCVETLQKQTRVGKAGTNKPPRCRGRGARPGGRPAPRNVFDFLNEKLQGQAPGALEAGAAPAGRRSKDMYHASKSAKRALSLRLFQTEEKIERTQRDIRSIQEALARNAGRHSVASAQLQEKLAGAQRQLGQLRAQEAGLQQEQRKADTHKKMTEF
The test is described as above. An outline of the steps:
as §1
Consider YNFIESMYTMEPMPMH, for which the “phage ELISA signal ratio” value was 3.65.

The next test addresses KDM6A 1-520 TPR_8 (domain begin residue: 1, domain end residue: 520), O15550. The test is described as above. A digest of the protocol: as §1
As for HYMEMLYEQLAISQAI, the “phage ELISA signal ratio” value was determined as 5.05. For IYLDQWFEEISTYVPA, the “phage ELISA signal ratio” value came out at 8.33. On the same count and under the same terms, under DNAMVIWHSTTELYQH stands 3.82; under WENIWDDMIEQIIIPQ, 8.83. Same read-out and setting: then QWLEWISPEIDFTPME, with 3.57.

The next test deals with KMT2C 995-1055 PHD (domain begin residue: 995, domain end residue: 1055). The test is described as above. An outline of the steps: as §1
For the molecule SIKGIYIDDVLRLIDQ, the “phage ELISA signal ratio” value came to 6.63.

For the next test, the target named is T4, KAT8 2-458 Tudor-knot+MOZ_SAS (domain begin residue: 2, domain end residue: 458), Q9H7Z6.
T4 chain: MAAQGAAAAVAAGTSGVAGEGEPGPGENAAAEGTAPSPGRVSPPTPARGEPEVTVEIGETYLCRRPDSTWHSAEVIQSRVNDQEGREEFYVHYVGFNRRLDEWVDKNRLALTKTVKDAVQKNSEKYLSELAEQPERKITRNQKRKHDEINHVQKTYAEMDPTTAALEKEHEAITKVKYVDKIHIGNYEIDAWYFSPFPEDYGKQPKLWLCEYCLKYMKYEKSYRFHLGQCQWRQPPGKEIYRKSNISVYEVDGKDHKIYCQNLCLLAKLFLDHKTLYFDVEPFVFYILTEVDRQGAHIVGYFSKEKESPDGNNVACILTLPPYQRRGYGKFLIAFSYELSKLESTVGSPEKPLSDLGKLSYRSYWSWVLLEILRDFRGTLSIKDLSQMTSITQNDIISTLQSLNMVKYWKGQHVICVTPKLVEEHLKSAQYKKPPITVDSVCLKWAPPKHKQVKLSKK
The description is as above. A digest of the protocol:
as §1
Turning to YIDHMYDVVMYEEIEW, the “phage ELISA signal ratio” value is 3.94.

For another test, the target named is T5, TDRD1 261-449 TUDOR (domain begin residue: 261, domain end residue: 449), Q9BXT4.
T5 chain: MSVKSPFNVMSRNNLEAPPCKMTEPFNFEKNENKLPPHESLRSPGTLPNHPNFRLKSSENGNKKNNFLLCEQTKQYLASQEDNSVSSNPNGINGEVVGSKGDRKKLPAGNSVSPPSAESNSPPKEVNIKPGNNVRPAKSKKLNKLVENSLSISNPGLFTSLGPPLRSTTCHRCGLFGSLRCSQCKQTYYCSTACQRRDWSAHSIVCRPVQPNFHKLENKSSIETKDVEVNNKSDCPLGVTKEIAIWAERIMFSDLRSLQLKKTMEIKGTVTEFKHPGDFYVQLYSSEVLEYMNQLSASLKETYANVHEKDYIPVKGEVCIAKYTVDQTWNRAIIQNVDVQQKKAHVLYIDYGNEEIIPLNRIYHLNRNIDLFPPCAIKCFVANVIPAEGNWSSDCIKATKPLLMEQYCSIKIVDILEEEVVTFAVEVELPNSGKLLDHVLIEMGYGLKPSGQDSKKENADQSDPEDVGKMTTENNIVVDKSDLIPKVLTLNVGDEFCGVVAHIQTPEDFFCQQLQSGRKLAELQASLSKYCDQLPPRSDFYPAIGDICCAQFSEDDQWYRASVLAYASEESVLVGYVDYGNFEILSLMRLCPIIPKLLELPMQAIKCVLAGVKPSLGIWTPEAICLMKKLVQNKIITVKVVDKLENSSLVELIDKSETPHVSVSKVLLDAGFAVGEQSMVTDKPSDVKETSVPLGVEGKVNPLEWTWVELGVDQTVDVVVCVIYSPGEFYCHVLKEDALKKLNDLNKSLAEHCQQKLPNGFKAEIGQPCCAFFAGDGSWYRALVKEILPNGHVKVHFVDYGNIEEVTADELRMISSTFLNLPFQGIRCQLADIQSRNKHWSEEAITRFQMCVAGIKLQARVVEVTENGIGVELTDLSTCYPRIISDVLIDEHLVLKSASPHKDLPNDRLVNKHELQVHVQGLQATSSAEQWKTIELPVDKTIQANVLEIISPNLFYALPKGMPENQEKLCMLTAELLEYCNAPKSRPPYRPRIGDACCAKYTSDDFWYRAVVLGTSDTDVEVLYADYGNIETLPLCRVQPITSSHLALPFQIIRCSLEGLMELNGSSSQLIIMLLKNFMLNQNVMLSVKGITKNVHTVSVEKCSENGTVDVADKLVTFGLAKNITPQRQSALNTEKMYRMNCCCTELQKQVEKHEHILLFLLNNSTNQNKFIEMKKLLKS
The test is described as above. A digest of the protocol: as §1
For YIDHMYDVVMYEEIEW, the “phage ELISA signal ratio” value turned out to be 8.98.
